We go through 15 compounds from PubChem BioAssay (NCI).

SMILES strings stand for the structures. This is part of a sample that, as a whole, favours compounds with a hit. Of some 83,000 tested, about 20% had one in any assay.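 Values shown are percent growth following 48 h exposure of cells in 96-well plates to a single concentration of compound; below 10 was considered active.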 Calls of active or inactive are those of the source.

The test deals with OVCAR-3 ovarian. Briefly: NCI-60 one-dose screen, 48 h (100 = growth as untreated, 0 = no growth, -100 = all killed). The conditions noted are these: 10 µM unless noted.
For `O=c1oc2ccccc2cc1-c1csc(N=Nc2c(O)[nH]c3ccc(Cl)cc23)n1`, the growth was 107% (inactive). Take `COc1cc2nc(SCc3cc(OC)c(OC)c(OC)c3)n(-c3ccccc3OC)c(=O)c2cc1OC`: the growth is 48.2% (inactive). With `COc1ccc(-c2nc3sccn3c2/C=C/C(=O)c2cc(OC)c(OC)c(OC)c2)cc1OC`, the growth was 2.79% (active).

In the case of `COC(=O)c1c2c(c(C)[n+]([O-])c1C)C(=O)C=C(NCc1ccc(F)c(Cl)c1)C2=O`, the growth was -41.4% (active). Under `O=C(N/N=C/c1ccc(F)cc1)c1[nH]c2ccc(I)cc2c1-c1ccccc1` stands 5.48% (active). Under `Cc1nc2cc(Nc3nc(Nc4ccc(F)cc4)nc(N4CCCC4)n3)ccc2n1Cc1ccccc1` stands -84% (active). Take `COc1cc2oc(-c3ccc(O)cc3)cc(=O)c2c(O)c1I`: the growth is 117% (inactive). Under `COC(=O)c1c2c(c(C)[n+]([O-])c1C)C(=O)C=C(NCc1ccc(Cl)cc1)C2=O` stands -28.6% (active); under `Cc1nc2cc(Nc3nc(Nc4ccc(F)cc4)nc(N4CCN(C)CC4)n3)ccc2n1Cc1ccccc1`, -35.6% (active); under `COc1ccc(OC)c2ncccc12`, 110% (inactive). For `COc1ccc(S(=O)(=O)ON=C2C=C(C)C(=O)C(C)=C2)cc1` the value was 68.5% (inactive); for `O=C(COc1cccc(/C=C2\COc3ccccc3C2=O)c1)c1ccccc1`, 80.3% (inactive); for `Oc1cccc(Nc2nc(-c3ccccn3)cs2)c1`, 119% (inactive).

Consider `O=C1c2c(c3c4cc(Br)ccc4[nH]c3c3ccc4ccccc4c23)C(=O)N1O`, for which the growth is 107% (inactive). Under `C=CC[P+](c1ccccc1)(c1ccccc1)c1ccccc1` stands 32% (inactive).
